Laboratory results reported in the supplement of paper PMC10849652.
About 7,900 targets were measured; listed, in parts, are those with a hit and a random draw of the rest. About 0.6% of all pairs of compound and target were hits.

What follows are targets tested with COc1cc2nc(-c3cc(F)ccc3O)nc(N[C@@H]3CNC[C@H]3C(C)(C)O)c2cc1OC (assay: log2 fold change, soluble protein after heating vs DMSO (PISA); higher = thermal stabilisation; K562 cells, 10 uM, 30 min; active = over 0.2 and 3.5 SD of the protein, either way, in both replicates (recomputed)).
Outline: (§1)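 Soluble protein was defined as the supernatant after 21,000xg for 90 min. It came from K562 cells at 2×10^6 cells/mL given 10 μM compound for 30 min, heated in aliquots for 3 min across 48°C-58°C, pooled, and extracted in PBS with 0.5% NP-40 at 4°C, and was quantified by TMTpro 16plex LC-MS/MS with equalised channel sums. Thermal stability against control samples, from duplicates, is reported as log2 fold change.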

Chain of UniProt Q7L1Q6 (Q7L1Q6 whole entry, looked up): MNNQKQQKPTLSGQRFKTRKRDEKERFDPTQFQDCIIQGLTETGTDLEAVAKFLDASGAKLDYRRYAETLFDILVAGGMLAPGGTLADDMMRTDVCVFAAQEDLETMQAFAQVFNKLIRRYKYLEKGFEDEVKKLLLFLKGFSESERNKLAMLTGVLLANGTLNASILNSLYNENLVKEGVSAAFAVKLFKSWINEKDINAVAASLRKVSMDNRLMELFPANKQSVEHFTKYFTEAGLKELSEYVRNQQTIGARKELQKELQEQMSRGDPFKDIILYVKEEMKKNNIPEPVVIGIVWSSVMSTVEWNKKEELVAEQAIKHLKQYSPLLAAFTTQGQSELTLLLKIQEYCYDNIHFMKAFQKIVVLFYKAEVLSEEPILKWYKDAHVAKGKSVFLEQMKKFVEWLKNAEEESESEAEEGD
Chain of UniProt Q9Y4P1 (Q9Y4P1 whole entry, looked up): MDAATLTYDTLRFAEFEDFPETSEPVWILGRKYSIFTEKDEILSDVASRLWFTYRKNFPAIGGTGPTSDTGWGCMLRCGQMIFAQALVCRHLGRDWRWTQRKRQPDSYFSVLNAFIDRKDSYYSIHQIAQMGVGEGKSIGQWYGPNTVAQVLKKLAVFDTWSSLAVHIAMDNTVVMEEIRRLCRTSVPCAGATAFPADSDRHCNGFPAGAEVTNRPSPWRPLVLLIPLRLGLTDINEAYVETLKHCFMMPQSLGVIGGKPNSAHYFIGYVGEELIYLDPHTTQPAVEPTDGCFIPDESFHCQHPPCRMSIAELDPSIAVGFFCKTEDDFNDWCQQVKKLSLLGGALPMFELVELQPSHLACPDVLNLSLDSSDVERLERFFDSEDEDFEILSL
Chain of UniProt Q8IUR7 (Q8IUR7 whole entry, looked up): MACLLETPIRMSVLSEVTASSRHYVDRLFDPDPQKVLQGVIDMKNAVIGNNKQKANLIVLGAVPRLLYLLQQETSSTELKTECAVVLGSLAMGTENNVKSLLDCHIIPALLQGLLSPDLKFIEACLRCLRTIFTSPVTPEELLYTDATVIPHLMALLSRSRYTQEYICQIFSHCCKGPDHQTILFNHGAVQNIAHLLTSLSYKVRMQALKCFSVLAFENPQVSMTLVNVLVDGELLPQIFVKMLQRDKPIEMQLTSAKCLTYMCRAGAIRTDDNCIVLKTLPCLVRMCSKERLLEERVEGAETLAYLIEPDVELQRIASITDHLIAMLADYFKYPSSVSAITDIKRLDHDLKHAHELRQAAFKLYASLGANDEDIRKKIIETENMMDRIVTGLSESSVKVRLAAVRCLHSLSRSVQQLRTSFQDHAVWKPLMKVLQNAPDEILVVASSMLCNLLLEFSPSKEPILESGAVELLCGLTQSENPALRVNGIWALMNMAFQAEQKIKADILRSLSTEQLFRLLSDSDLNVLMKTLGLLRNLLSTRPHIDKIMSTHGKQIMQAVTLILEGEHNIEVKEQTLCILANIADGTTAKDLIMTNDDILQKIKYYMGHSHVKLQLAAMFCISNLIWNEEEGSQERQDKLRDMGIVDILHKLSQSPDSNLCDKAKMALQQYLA
Chain of UniProt O60566 (O60566 whole entry, looked up): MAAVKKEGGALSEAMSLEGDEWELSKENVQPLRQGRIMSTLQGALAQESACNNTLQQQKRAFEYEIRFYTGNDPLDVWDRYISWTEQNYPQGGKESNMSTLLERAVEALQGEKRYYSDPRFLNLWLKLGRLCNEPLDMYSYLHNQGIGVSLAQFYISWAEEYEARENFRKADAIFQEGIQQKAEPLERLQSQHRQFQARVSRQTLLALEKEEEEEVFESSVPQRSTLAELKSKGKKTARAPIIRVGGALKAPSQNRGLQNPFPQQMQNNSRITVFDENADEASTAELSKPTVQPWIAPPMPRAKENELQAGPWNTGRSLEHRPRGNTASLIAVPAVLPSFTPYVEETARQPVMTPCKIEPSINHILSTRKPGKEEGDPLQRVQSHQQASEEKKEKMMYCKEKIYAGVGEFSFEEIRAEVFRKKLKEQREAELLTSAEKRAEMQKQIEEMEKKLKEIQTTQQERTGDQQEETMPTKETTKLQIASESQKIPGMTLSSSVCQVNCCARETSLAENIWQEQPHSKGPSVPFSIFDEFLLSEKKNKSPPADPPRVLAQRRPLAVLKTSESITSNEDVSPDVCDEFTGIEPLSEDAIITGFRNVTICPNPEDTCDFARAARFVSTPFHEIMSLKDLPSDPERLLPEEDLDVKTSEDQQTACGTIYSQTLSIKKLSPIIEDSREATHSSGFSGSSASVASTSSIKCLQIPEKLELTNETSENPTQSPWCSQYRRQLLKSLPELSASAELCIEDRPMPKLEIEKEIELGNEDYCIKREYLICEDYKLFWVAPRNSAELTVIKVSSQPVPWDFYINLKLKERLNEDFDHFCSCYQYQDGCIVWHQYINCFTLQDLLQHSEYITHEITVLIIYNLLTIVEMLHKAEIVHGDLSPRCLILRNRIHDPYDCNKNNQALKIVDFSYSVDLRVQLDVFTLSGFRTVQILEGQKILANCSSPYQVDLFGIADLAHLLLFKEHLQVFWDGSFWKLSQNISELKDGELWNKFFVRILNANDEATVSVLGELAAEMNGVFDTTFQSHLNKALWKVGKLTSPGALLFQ
Chain of UniProt Q9NRZ7 (Q9NRZ7 whole entry, looked up): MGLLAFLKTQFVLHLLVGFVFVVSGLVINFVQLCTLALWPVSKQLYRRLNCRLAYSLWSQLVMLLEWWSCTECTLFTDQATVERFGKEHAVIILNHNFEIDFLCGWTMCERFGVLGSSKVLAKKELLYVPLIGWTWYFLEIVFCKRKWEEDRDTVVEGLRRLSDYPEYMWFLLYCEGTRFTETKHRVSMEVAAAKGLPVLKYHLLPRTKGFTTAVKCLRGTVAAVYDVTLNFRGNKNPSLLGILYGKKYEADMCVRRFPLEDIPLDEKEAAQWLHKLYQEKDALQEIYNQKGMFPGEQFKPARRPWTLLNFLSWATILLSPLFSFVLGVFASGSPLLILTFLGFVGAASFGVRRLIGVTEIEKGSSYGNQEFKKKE
Chain of UniProt Q9UHQ4 (Q9UHQ4 whole entry, looked up): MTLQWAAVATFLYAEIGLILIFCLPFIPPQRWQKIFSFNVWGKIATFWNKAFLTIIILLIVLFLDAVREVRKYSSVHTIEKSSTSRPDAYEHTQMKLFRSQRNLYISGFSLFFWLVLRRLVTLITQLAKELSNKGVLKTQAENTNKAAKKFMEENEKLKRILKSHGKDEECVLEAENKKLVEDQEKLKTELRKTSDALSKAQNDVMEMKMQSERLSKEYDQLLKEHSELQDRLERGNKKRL
Chain of UniProt Q99943 (Q99943 whole entry, looked up): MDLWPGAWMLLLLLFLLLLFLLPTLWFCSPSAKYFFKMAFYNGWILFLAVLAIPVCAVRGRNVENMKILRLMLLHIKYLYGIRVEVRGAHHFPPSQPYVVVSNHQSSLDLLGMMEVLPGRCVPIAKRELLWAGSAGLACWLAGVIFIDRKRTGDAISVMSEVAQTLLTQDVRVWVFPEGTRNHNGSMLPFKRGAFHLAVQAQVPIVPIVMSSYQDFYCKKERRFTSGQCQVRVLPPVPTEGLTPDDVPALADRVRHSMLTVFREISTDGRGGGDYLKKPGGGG
Chain of UniProt Q10589 (Q10589 whole entry, looked up): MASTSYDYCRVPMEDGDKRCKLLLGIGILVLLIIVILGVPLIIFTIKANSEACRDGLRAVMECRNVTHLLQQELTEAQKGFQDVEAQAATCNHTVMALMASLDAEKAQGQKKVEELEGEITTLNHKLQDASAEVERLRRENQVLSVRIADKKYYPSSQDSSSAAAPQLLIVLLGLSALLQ
Chain of UniProt O43823 (O43823 whole entry, looked up): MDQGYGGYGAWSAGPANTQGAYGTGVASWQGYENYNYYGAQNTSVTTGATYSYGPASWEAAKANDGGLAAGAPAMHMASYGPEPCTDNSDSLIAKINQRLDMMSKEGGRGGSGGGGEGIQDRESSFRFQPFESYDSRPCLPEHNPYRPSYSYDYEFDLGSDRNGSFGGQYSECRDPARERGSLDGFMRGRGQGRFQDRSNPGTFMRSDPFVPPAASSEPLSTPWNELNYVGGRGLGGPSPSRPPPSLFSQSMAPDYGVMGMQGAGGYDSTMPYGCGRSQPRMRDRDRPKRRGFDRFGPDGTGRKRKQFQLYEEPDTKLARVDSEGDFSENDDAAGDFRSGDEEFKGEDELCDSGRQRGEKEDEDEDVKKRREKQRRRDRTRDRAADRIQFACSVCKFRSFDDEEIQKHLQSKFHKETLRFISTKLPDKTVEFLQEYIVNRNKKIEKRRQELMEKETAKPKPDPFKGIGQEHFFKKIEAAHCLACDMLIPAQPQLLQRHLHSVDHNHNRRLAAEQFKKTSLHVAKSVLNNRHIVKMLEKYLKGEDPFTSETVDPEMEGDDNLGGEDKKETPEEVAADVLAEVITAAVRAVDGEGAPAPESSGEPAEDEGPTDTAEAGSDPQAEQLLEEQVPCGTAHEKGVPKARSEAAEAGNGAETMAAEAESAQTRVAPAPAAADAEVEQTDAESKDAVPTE
Chain of UniProt Q9UBL3 (Q9UBL3 whole entry, looked up): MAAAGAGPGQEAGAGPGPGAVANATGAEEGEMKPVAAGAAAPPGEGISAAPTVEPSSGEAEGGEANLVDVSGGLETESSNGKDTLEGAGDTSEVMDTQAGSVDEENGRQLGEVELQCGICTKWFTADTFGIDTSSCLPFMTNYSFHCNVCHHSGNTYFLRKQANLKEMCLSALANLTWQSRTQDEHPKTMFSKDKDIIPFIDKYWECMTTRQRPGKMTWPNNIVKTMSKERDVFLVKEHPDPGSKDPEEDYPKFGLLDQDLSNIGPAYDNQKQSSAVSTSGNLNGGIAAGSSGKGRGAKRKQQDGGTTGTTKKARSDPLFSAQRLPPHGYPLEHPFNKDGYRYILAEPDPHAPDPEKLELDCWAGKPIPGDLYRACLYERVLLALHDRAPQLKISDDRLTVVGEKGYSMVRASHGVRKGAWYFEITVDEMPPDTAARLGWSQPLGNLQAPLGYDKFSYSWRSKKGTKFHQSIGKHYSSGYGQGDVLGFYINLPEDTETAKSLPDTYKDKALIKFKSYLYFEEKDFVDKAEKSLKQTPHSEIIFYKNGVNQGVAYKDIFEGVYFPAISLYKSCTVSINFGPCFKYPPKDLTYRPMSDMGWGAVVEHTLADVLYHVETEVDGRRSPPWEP

log2 fold change, inactive:
AGPAT3 isoform 3 (UniProt Q9NRZ7) 0.083, BUB1B isoform 3 (UniProt O60566) 0.001, ARMC8 (UniProt Q8IUR7) -0.014, BCAP29 isoform 2 (UniProt Q9UHQ4) -0.1, ATG4B isoform 2 (UniProt Q9Y4P1) -0.058, BST2 (UniProt Q10589) -0.028, AKAP8 (UniProt O43823) -0.002, BZW1 isoform 3 (UniProt Q7L1Q6) -0.032, ANKRD29 (UniProt Q8N6D5) 0.279, AGPAT5 (UniProt Q9NUQ2) -0.111, ASH2L (UniProt Q9UBL3) 0.035, AGPAT1 (UniProt Q99943) 0.176

Each target was assayed with COc1cc2ncnc(Nc3ccc(F)c(Cl)c3)c2cc1OCCCN1CCOCC1 [gefitinib] in the same assay as above.
Outline: as §1

log2 fold change, inactive:
BLVRB (UniProt P30043) 0.061, ARL3 (UniProt P36405) -0.018, AGRN (UniProt O00468) 0.118, AARS2 (UniProt Q5JTZ9) -0.002, AP2A2 isoform 2 (UniProt O94973) 0.027, ATOX1 (UniProt O00244) -0.036, ATP6V0A1 isoform 3 (UniProt Q93050) -0.18, ALG3 (UniProt Q92685) -0.046, APOH (UniProt P02749) -0.307, ATP12A isoform 2 (UniProt P54707) 0.032, AGPS (UniProt O00116) 0.069, ATP1A1 (UniProt P05023) 0.03, BZW2 (UniProt Q9Y6E2) -0.009, ACIN1 (UniProt Q9UKV3) 0.041, BMP2K (UniProt Q9NSY1) 0.024, AIFM2 (UniProt Q9BRQ8) 0.096, ATP1B3 (UniProt P54709) 0.025, BECN1 (UniProt Q14457) 0, ATP6V1H (UniProt Q9UI12) -0.121, ATAD3B (UniProt Q5T9A4) -0.134, ADRM1 (UniProt Q16186) -0.055, BRD3 (UniProt Q15059) 0.227, ASNS (UniProt P08243) -0.032, AGPAT3 isoform 3 (UniProt Q9NRZ7) 0.012, BUB1B isoform 3 (UniProt O60566) 0.032, ARMC8 (UniProt Q8IUR7) -0.029, BCAP29 isoform 2 (UniProt Q9UHQ4) 0.035, ATG4B isoform 2 (UniProt Q9Y4P1) 0.005, BST2 (UniProt Q10589) -0.022, AKAP8 (UniProt O43823) -0.049, BZW1 isoform 3 (UniProt Q7L1Q6) -0.028, ANKRD29 (UniProt Q8N6D5) -0.066, AGPAT5 (UniProt Q9NUQ2) 0.018, ASH2L (UniProt Q9UBL3) 0.004, AGPAT1 (UniProt Q99943) 0.028
